Test results as given in PubChem BioAssay AID1159580 (chemical genetic matrix, 2015).
Out of some 5,500 compounds screened, about 2,000 (36%) were called active. Roughly 18% stayed inconclusive and do not appear here. No stated cut-off is given here; in the data, active means normalized growth mostly below about 0.91 (no sharp cut-off); inconclusive means no clear call, values can overlap the other calls; inactive means mostly above about 0.92. The list shows a part of the results.

Experiment: chemical genetic growth profiling, strain panel (AID 1159580);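 further: tested at 20 µM; growth read once vehicle control cultures reached saturation at 30 °C; 1 = growth at the plate median or of vehicle wells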
Conditions: growth OD

Measured: normalized growth

Nc1nc(=S)c2[nH]cnc2[nH]1
inactive: S. cerevisiae deletion strains, locus YJR075W, strain HOC1, stronger effect = lower value 1.03 | S. cerevisiae deletion strains, locus YKL009W, strain mrt4, stronger effect = lower value 1 | S. cerevisiae deletion strains, locus YKL068W, stronger effect = lower value 1 | S. cerevisiae deletion strains, locus YKL085W, strain MDH1 (second series), stronger effect = lower value 1.02 | S. cerevisiae deletion strains, locus YKL085W, strain MDH1, stronger effect = lower value 1.02 | S. cerevisiae deletion strains, locus YKL160W, strain elf1, stronger effect = lower value 0.943 | S. cerevisiae deletion strains, locus YKL190W, strain CNB1, stronger effect = lower value 1 | S. cerevisiae deletion strains, locus YKR001C, strain vps1, stronger effect = lower value 1.01 | S. cerevisiae deletion strains, locus YKR026C, strain gcn3, stronger effect = lower value 0.976 | S. cerevisiae deletion strains, locus YKR091W, strain srl3, stronger effect = lower value 0.975 | S. cerevisiae deletion strains, locus YLL001W, strain dnm1, stronger effect = lower value 1 | S. cerevisiae deletion strains, locus YLL026W, stronger effect = lower value 0.983 | S. cerevisiae deletion strains, locus YLL041C, strain sdh2, stronger effect = lower value 0.984 | S. cerevisiae deletion strains, locus YLR027C, strain aat2, stronger effect = lower value 0.992 | S. cerevisiae deletion strains, locus YLR039C, strain RIC1, stronger effect = lower value 1.08 | S. cerevisiae deletion strains, locus YLR058C, strain SHM2, stronger effect = lower value 1.01 | S. cerevisiae deletion strains, locus YLR102C, strain apc9, stronger effect = lower value 0.999 | S. cerevisiae deletion strains, locus YLR113W, strain HOG1, stronger effect = lower value 0.984 | S. cerevisiae deletion strains, locus YLR221C, strain rsa3, stronger effect = lower value 1.03 | S. cerevisiae deletion strains, locus YLR258W, strain gsy2, stronger effect = lower value 0.961 | S. cerevisiae deletion strains, locus YLR262C, strain YPT6 (second series), stronger effect = lower value 1 | S. cerevisiae deletion strains, locus YLR262C, strain YPT6, stronger effect = lower value 1.07 | S. cerevisiae deletion strains, locus YLR268W, strain sec22, stronger effect = lower value 1.01 | S. cerevisiae deletion strains, locus YLR320W, strain mms22, stronger effect = lower value 0.992 | S. cerevisiae deletion strains, locus YLR330W, strain CHS5, stronger effect = lower value 1.01 | S. cerevisiae deletion strains, locus YLR342W, strain FKS1 (second series), stronger effect = lower value 1 | S. cerevisiae deletion strains, locus YLR342W, strain FKS1, stronger effect = lower value 0.957 | S. cerevisiae deletion strains, locus YLR357W, strain rsc2, stronger effect = lower value 0.937 | S. cerevisiae deletion strains, locus YLR370C, strain arc18, stronger effect = lower value 0.974 | S. cerevisiae deletion strains, locus YLR371W, strain rom2, stronger effect = lower value 1 | S. cerevisiae deletion strains, locus YLR384C, strain iki3, stronger effect = lower value 0.97 | S. cerevisiae deletion strains, locus YLR418C, strain cdc73, stronger effect = lower value 1 | S. cerevisiae deletion strains, locus YML016C, strain PPZ1, stronger effect = lower value 1.01 | S. cerevisiae deletion strains, locus YML032C, strain rad52, stronger effect = lower value 0.996 | S. cerevisiae deletion strains, locus YML120C, strain ndi1, stronger effect = lower value 0.983 | S. cerevisiae deletion strains, locus YML124C, strain tub3, stronger effect = lower value 0.998 | S. cerevisiae deletion strains, locus YMR058W, strain fet3, stronger effect = lower value 1 | S. cerevisiae deletion strains, locus YMR078C, strain ctf18, stronger effect = lower value 0.997 | S. cerevisiae deletion strains, locus YMR125W, strain sto1, stronger effect = lower value 0.952 | S. cerevisiae deletion strains, locus YMR129W, stronger effect = lower value 0.971 | S. cerevisiae deletion strains, locus YMR205C, strain PFK2, stronger effect = lower value 0.995 | S. cerevisiae deletion strains, locus YMR223W, strain ubp8, stronger effect = lower value 0.985 | S. cerevisiae deletion strains, locus YMR231W, strain pep5, stronger effect = lower value 0.987 | S. cerevisiae deletion strains, locus YMR263W, strain SAP30, stronger effect = lower value 1 | S. cerevisiae deletion strains, locus YMR307W, strain GAS1, stronger effect = lower value 1.02 | S. cerevisiae deletion strains, locus YNL067W, strain RPL9B, stronger effect = lower value 1.02 | S. cerevisiae deletion strains, locus YNL071W, strain lat1, stronger effect = lower value 0.981 | S. cerevisiae deletion strains, locus YNL128W, strain TEP1, stronger effect = lower value 1.03 | S. cerevisiae deletion strains, locus YNL153C, strain GIM3, stronger effect = lower value 0.992 | S. cerevisiae deletion strains, locus YNL183C, strain NPR1, stronger effect = lower value 0.956 | S. cerevisiae deletion strains, locus YNL209W, strain ssb2, stronger effect = lower value 0.98 | S. cerevisiae deletion strains, locus YNL233W, strain BNI4, stronger effect = lower value 1.01 | S. cerevisiae deletion strains, locus YNL248C, strain rpa49, stronger effect = lower value 0.92 | S. cerevisiae deletion strains, locus YNL250W, strain rad50, stronger effect = lower value 0.992 | S. cerevisiae deletion strains, locus YNL271C, strain bni1, stronger effect = lower value 1 | S. cerevisiae deletion strains, locus YNL298W, strain CLA4, stronger effect = lower value 1.01 | S. cerevisiae deletion strains, locus YNL307C, strain MCK1, stronger effect = lower value 1 | S. cerevisiae deletion strains, locus YNL322C, strain KRE1 (second series), stronger effect = lower value 0.963 | S. cerevisiae deletion strains, locus YNL322C, strain KRE1, stronger effect = lower value 1.02 | S. cerevisiae deletion strains, locus YNR049C, strain mso1, stronger effect = lower value 0.979 | S. cerevisiae deletion strains, locus YNR052C, strain pop2, stronger effect = lower value 0.999 | S. cerevisiae deletion strains, locus YOL006C, strain TOP1, stronger effect = lower value 1.06 | S. cerevisiae deletion strains, locus YOL012C, strain htz1 1.07 | S. cerevisiae deletion strains, locus YOL147C, strain pex11, stronger effect = lower value 0.995 | S. cerevisiae deletion strains, locus YOR001W, strain rrp6, stronger effect = lower value 1.01 | S. cerevisiae deletion strains, locus YOR061W, strain CKA2, stronger effect = lower value 1.01 | S. cerevisiae deletion strains, locus YOR069W, strain VPS5, stronger effect = lower value 1.01 | S. cerevisiae deletion strains, locus YOR070C, strain gyp1, stronger effect = lower value 0.973 | S. cerevisiae deletion strains, locus YOR080W, strain dia2, stronger effect = lower value 0.996 | S. cerevisiae deletion strains, locus YOR083W, strain WHI5, stronger effect = lower value 0.914 | S. cerevisiae deletion strains, locus YOR106W, strain vam3, stronger effect = lower value 0.96 | S. cerevisiae deletion strains, locus YOR136W, strain idh2, stronger effect = lower value 0.999 | S. cerevisiae deletion strains, locus YOR144C, strain elg1, stronger effect = lower value 0.999 | S. cerevisiae deletion strains, locus YOR184W, strain ser1, stronger effect = lower value 1.01 | S. cerevisiae deletion strains, locus YOR231W, strain MKK1, stronger effect = lower value 1.02 | S. cerevisiae deletion strains, locus YOR265W, strain rbl2, stronger effect = lower value 0.991 | S. cerevisiae deletion strains, locus YOR270C, strain vph1, stronger effect = lower value 1.03 | S. cerevisiae deletion strains, locus YOR290C, strain snf2, stronger effect = lower value 0.942 | S. cerevisiae deletion strains, locus YOR316C, strain cot1, stronger effect = lower value 0.997 | S. cerevisiae deletion strains, locus YPL051W, strain arl3, stronger effect = lower value 0.964 | S. cerevisiae deletion strains, locus YPL055C, strain LGE1, stronger effect = lower value 1.02 | S. cerevisiae deletion strains, locus YPL078C, strain atp4, stronger effect = lower value 0.95 | S. cerevisiae deletion strains, locus YPL106C, strain sse1, stronger effect = lower value 0.977 | S. cerevisiae deletion strains, locus YPL240C, strain hsp82, stronger effect = lower value 1.02 | S. cerevisiae deletion strains, locus YPL241C, strain CIN2, stronger effect = lower value 1.01 | S. cerevisiae deletion strains, locus YPL256C, strain CLN2, stronger effect = lower value 0.964 | S. cerevisiae deletion strains, locus YPR119W, strain clb2, stronger effect = lower value 1.01 | S. cerevisiae deletion strains, locus YPR141C, strain kar3, stronger effect = lower value 0.997 | S. cerevisiae deletion strains, locus YPR163C, strain tif3, stronger effect = lower value 1 | S. cerevisiae deletion strains, locus YPR167C, strain met16, stronger effect = lower value 1 | S. cerevisiae deletion strains, strain wtn01, stronger effect = lower value 0.98 | S. cerevisiae strains, strain wild type, stronger effect = lower value 1.01
